Laboratory results taken from PubChem BioAssay (EPA / NIEHS).
Inconclusive results are not listed. Where a structure was tested more than once in an assay, its records may differ in their call. Active and inactive are the calls of the source. The calls were made as follows: active = hit-call score of the fitted dose curve at least 0.9, where 1 is the maximum; inconclusive = response in the unintended direction; inactive = score below 0.9.

Legend:
[1] = ATG_XTT_Cytotoxicity: Cytotoxicity Assessment in the Attagene TRANS-FACTORIAL HepG2 Assay (AID 2283584)
Outline: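 Cells: human HepG2, transiently transfected with MRTU reporter constructs. Exposure 24 h. Readout: XTT, cell number. Baseline/neg ctrl DMSO; loss-of-signal scored.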

[2] = TOX21_p53_BLA_p2_viability: Viability Assessment in the Tox21 HCT-116 p53 Agonism Beta-lactamase Assay, Phase 2 (AID 2283591);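 also: compound exposure lasted 16 h at 37 °C; actives lower the ATP signal meaning cytotoxicity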
Outline: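 HCT-116 p53-bla cells (4000/well) rested 5 h at 37C, then received compounds in DMSO (217-fold dilution) for 16 h at 37C, 5% CO2. After the CCF4 read, CellTiter-Glo was added; ATP luminescence was read after 30 min at room temperature.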

[3] = target: Cellular tumor antigen p53 (Homo sapiens) (UniProt P04637); assay: TOX21_p53_BLA_p2_ratio: Tox21 HCT-116 p53 Agonism Beta-lactamase Assay, Ratio, Phase 2 (AID 2283592)
Outline: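 Plated HCT116 p53-bla cells (4000/well) received compound after 5 h, then 16 h at 37C/5% CO2. CCF4-AM added, 2 h RT. Ratio of 460 to 530 nm emission taken as the p53 reporter signal.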

[4] = TOX21_p53_BLA_p3_viability: Viability Assessment in the Tox21 HCT-116 p53 Agonism Beta-lactamase Assay, Phase 3 (AID 2283593);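 also: cells exposed to compound for 16 h before reading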
Outline: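 HCT-116 cells (4000/well) rested 5 h at 37C, then got DMSO compounds by pin tool (217-fold dilution) for 16 h at 37C, 5% CO2. After the bla read, CellTiter-Glo was added and luminescence read at 30 min, room temperature.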

[5] = target: Cellular tumor antigen p53 (Homo sapiens) (UniProt P04637); assay: TOX21_p53_BLA_p3_ratio: Tox21 HCT-116 p53 Agonism Beta-lactamase Assay, Ratio, Phase 3 (AID 2283596)
Outline: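 Cells were seeded at 4000/well, rested 5 h at 37C, then dosed with DMSO compound solutions (217-fold dilution) for 16 h. CCF4-AM substrate was loaded for 2 h at room temperature, and the 460/530 nm emission ratio was fitted for gain of signal versus DMSO.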

[6] = TOX21_p53_BLA_p4_viability: Viability Assessment in the Tox21 HCT-116 p53 Agonism Beta-lactamase Assay, Phase 4 (AID 2283597);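 also: hits lower the luminescence signal meaning cytotoxicity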
Outline: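 Readout: ATP luminescence (CellTiter-Glo), measured 30 min after reagent addition at RT. The reagent followed a 2 h CCF4-AM incubation, and the cells had been exposed to compound for 16 h at 37C.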

[7] = target: Cellular tumor antigen p53 (Homo sapiens) (UniProt P04637); assay: TOX21_p53_BLA_p5_ratio: Tox21 HCT-116 p53 Agonism Beta-lactamase Assay, Ratio, Phase 5 (AID 2283599)
Outline: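 HCT-116 cells carrying a p53-inducible beta-lactamase reporter were seeded at 4000 cells/well and dosed after 5 h with compound in DMSO (217-fold dilution). After 16 h at 37C, CCF4-AM substrate was added for 2 h, and the 460/530 nm emission ratio was scored as gain-of-signal versus DMSO.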

[8] = TOX21_p53_BLA_p5_viability: Viability Assessment in the Tox21 HCT-116 p53 Agonism Beta-lactamase Assay, Phase 5 (AID 2283600)
Outline: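 Workflow: seed 4000 cells per well, wait 5 h, add compounds (DMSO, 217-fold dilution), incubate 16 h, load CCF4-AM 2 h, add CellTiter-Glo, read luminescence after 30 min.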

[9] = target: Cellular tumor antigen p53 (Homo sapiens) (UniProt P04637); assay: TOX21_p53_BLA_p4_ratio: Tox21 HCT-116 p53 Agonism Beta-lactamase Assay, Ratio, Phase 4 (AID 2283601)
Outline: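 HCT116 cells carrying an inducible beta-lactamase reporter were plated at 4000 cells/well, rested 5 h, then exposed to compounds in DMSO (217-fold dilution) for 16 h at 37C. CCF4-AM substrate was loaded 2 h at room temperature; 460/530 nm emission ratio scored gain-of-signal versus DMSO.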

Measured: AC50

Sequence of Cellular tumor antigen p53 (Homo sapiens) (P04637 whole entry, looked up): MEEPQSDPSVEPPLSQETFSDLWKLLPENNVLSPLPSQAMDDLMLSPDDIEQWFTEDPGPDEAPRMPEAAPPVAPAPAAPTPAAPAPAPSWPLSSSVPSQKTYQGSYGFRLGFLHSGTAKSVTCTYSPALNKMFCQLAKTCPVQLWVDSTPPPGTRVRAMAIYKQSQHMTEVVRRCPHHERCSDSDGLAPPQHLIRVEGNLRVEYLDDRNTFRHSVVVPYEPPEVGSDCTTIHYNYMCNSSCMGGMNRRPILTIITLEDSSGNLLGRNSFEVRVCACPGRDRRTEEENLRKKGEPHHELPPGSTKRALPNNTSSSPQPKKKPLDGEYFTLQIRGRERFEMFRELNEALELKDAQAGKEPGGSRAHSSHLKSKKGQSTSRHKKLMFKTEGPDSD

C/C=C(\C)C(=O)OCCc1ccccc1
not listed: [7] | [8] | [9]
inactive: all other assays above

CC(=O)Nc1ccc(C(=O)CCl)cc1
inactive: [1] | [2] | [3] | [4] | [5] | [7] | [8] | [9]
active: [3] 76.7 µM | [5] 29.9 µM | [7] 20.9 µM | [9] 79.4 µM

CCCCCCCCCC(C)C=O (stereo not drawn)
inactive: all assays above

CC=Cc1ccc(OC)c(OC)c1
inactive: [1]

O=[N+]([O-])c1ccc(O)cc1C(F)(F)F
active: [3] 28.2 µM | [5] 42 µM | [7] 30.7 µM | [9] 45.6 µM
inactive: all other assays above

CC(C)=CCCC(C)CCOC=O (stereo not drawn)
active: [4] 39.7 µM | [5] 69.8 µM
inactive: all other assays above

C=C(C)[C@@H]1CC=C(C)C(=O)C1
inactive: [1]

C=Cc1ccc(C)cc1
inactive: all assays above

CCC(=O)OCCOc1ccccc1
inactive: [1]

COC(=O)c1ccc([N+](=O)[O-])cc1
inactive: [1]

NCCNc1cccc2ccccc12
inactive: all assays above

C=C(C)[C@H]1CC=C(C)C(=O)C1
inactive: [1]

O=C(O)CCCCCCCCC(=O)O
inactive: all assays above

CCC1CCCCC1
inactive: [1]
